Among all 52,000 compounds or so, about 4,300 (8.3%) were called active. Rule as the data show it: active = survival mostly below about 52% (no sharp cut-off); inactive = mostly above about 56%. For the sample, actives were picked, then their nearest neighbours and some compounds at random.

The assay deals with DeltatarO mutant. Briefly: S. aureus survival, RN4220 and DeltatarO strains – OD600, teichoic acid synthesis inhibitors, primary screen (AID 463173). The settings on record: S. aureus RN4220 wild type/DeltatarO growth, OD600, 18 h, stronger effect = lower value, screened at 18.75 µg/mL (by protocol).
Turning to `COc1ccc(N2CC(C(=O)NCc3nnnn3-c3ccc(C)c(C)c3)CC2=O)cc1` (stereo not given), the survival was 69% (inactive).
Turning to `CC(NC(=O)c1ccc2c(c1)N(Cc1ccc(Cl)cc1)C(=O)c1ccccc1S2=O)c1ccccc1` (stereo not given), the survival is 73% (inactive).
Regarding `Cc1cc(C)c(S(=O)(=O)N2CCC(n3c(C(F)(F)F)nc4cccnc43)CC2)c(C)c1`, the survival is 79% (inactive).
In the case of `COc1ccc(/C=C/C(=O)Nc2nc(-c3cccs3)ns2)cc1OC` it was 48% (inactive); in that of `CCN(CC)c1ccc(C=C2C(=O)c3ccccc3C2=O)c(O)c1`, 74% (inactive); in that of `CCc1ccc2c(c1)C1(NN=C(c3ccccc3)S1)C(=O)N2` (stereo not given), 0% (active).
As to `COc1ccc(CNC(=O)c2ccc(-c3nc(CSc4ccccc4)c(C)o3)cc2)cc1OC`, the survival was 78% (inactive).
In the case of `CCc1ccc(-c2nc(CS(=O)CC(=O)NCCc3ccc(Cl)cc3)c(C)o2)cc1` (stereo not given) it was 91% (inactive).
On to `Cc1cc(NC(=O)c2ccc(NC(=O)CCS(=O)(=O)c3cccs3)cc2)ccc1Br`, for which the survival is 35% (active).
For `O=S(=O)(Nc1ccc(O)c(Sc2nc3ccccc3s2)c1)c1cc(Cl)ccc1Cl` the value was -8% (active); for `Cc1cc(OCC(=O)N(Cc2ccc(N(C)C)cc2)C2CCS(=O)(=O)C2)cc(C)c1Cl` (stereo not given), 97% (inactive); for `CCC(Cn1nnc2ccccc2c1=O)NC(=O)Nc1cc(OC)cc(OC)c1` (stereo not given), 88% (inactive).
In the case of `Cc1ccc(/C=C/C(=O)Nc2ccccc2C(N)=O)o1` it was 64% (inactive); in that of `COc1cccc(N2C(=O)C(CC(=O)Nc3cccc(F)c3)N(C(C)C)C2=O)c1` (stereo not given), 94% (inactive); in that of `CC(=O)c1cccc(NC(=O)CCCSc2nc(-c3ccco3)cc(C(F)(F)F)n2)c1`, 31% (active).
On to `CCC1=NN(C(=O)c2ccccc2O)C(O)(c2ccccc2)C1` (stereo not given), for which the survival is 1% (active).
Turning to `Cc1cc(NC(=O)CC(C)C)no1`, the survival is 69% (inactive).
In the case of `COc1ccc(NC(=O)CSc2nnc(-c3cccs3)o2)cc1` it was 54% (inactive).
In the case of `COc1ccc2c(c1)c1c(c(=O)n(Cc3ccccc3)c(=O)n1CC(=O)NCc1ccccc1Cl)n2C` it was 72% (inactive); in that of `O=C(c1ccccc1)N1CCN(S(=O)(=O)c2ccccc2)CC1`, 68% (inactive).
In the case of `Cc1cc(C)cc(OCC(=O)Nc2c(C(=O)c3ccccc3)oc3ccccc23)c1` it was 92% (inactive); in that of `Cc1ccc2c(c1)C(c1ccc(F)cc1)N(C(=O)C(C)C)CC(=O)N2` (stereo not given), 82% (inactive).
In the case of `CCOC(=O)c1ccccc1NC(=O)N1CCc2c(sc(C)c2CC)C1c1ccccc1` (stereo not given), the survival was 124% (inactive).
Consider `Cc1cccc(-c2nc(CCNC(=O)Cc3ccccc3)cs2)c1`, for which the survival was 17% (active).
`COc1ccccc1-c1noc(-c2ccc(N3CCOCC3)c([N+](=O)[O-])c2)n1`: the survival was 100% (inactive).
As to `Cc1ccccc1COC(=O)c1nn(-c2ccccc2)nc1N`, the survival was -1% (active).
For `COc1ccc(NS(=O)(=O)c2ccc(-c3cnc(C4CC4)o3)cc2)cc1Cl` the value was 124% (inactive); for `Cc1cccc(C(CC(=O)NCC2(c3ccccc3)CCCC2)c2ccccc2)c1O` (stereo not given), 38% (active).
As for `CCCCSCCCNC(=O)C1CCN(Cc2nc(-c3cccc(Br)c3)oc2C)CC1`, the survival was 68% (inactive).
For `O=C(/C=C/c1ccccc1)N1CCN(Cc2cc(=O)n3nc(-c4ccccc4)sc3n2)CC1`, the survival was 90% (inactive).
`Cn1c(SCCC(=O)O)nc2ccccc21`: the survival is 83% (inactive).
In the case of `O=C1C2C(C(=O)N1CCO)C1C=CC2C12CC2` (stereo not given) it was 100% (inactive).
`CCOC(=O)c1cc(-c2ccccc2)n(-c2cccc(C(=O)Nc3cccc(F)c3)c2)c1C`: the survival was 135% (inactive).
In the case of `Cc1cc(Cl)ccc1-n1c(CCC(=O)O)ccc1-c1cccs1` it was 47% (active); in that of `c1cc(CNC2CCCCC2)co1`, 72% (inactive).
On to `Cc1ccc(C)c(NC(=O)c2nc(S(C)(=O)=O)ncc2N(Cc2ccc(C(C)(C)C)cc2)Cc2ccco2)c1`, for which the survival is 55% (active).
In the case of `Cc1c(NC(=O)Nc2ccc(Cl)c(C(F)(F)F)c2)c(=O)n(-c2ccccc2)n1C`, the survival is 124% (inactive).
`O=C(c1ccc(Cl)cc1)N(Cc1ccco1)Cc1ccco1`: the survival was 97% (inactive).
`CCN(CC)c1ccc(-c2nc(-c3ccccc3C)no2)cc1[N+](=O)[O-]`: the survival is 68% (inactive).
For `CC(C)NC(=O)C1CCN(C(=O)c2cc3sccc3n2Cc2ccc(Cl)cc2)CC1` the value was 65% (inactive); for `O=C(C1CC(c2ccccc2O)=NO1)N1CCCC1` (stereo not given), 91% (inactive).
For `Cc1ccc(-n2c(=O)c3c(c4cc(C)ccc4n3C)n(CC(=O)Nc3c(C)cccc3C)c2=O)cc1` the value was 123% (inactive).
In the case of `CCCCN(C)CCNC(=O)CN1C(=O)CSc2ccc(S(=O)(=O)N3CCCCC3)cc21` it was 113% (inactive).
`Cc1cc(C(=O)N2CCN(c3ccccc3)CC2)c2c(C)nn(-c3cccc(F)c3)c2n1`: the survival was 91% (inactive).
In the case of `COc1cccc(-c2cc(C(=O)Nc3cc(C)nn3-c3ccccc3)no2)c1` it was 74% (inactive); in that of `CCCOc1ccc(C(=O)N(Cc2cccs2)c2ccc(C)cc2)cc1`, 70% (inactive).
Regarding `CN(C)c1ccc(-c2nc3ccccn3c2NC2CCCC2)cc1`, the survival was 83% (inactive).
For the compound `COc1cc(OC)c(NS(=O)(=O)c2c(C)nc3sc(C)cn3c2=O)cc1Cl`, the survival was 65% (inactive).
In the case of `C=Cc1ccc(Cn2c(C(=O)O)c(CNCCc3ccccc3)c3ccc(C)cc32)cc1` it was 92% (inactive); in that of `COc1cccc(-c2nc(SCC(=O)NCC3CCCO3)c(-c3ccc(Cl)cc3)[nH]2)c1` (stereo not given), 63% (inactive); in that of `CCc1ccccc1NC(=O)c1ccc2nc(C(C)C)oc2c1`, 73% (inactive).
Consider `CCCOc1ccccc1C(=O)Nc1ccc(-c2nc3ccc(C)cc3s2)cc1`, for which the survival was 29% (active).
In the case of `Cc1ccc(CNC(=O)CCSCc2ccccc2F)cc1` it was 78% (inactive); in that of `CCN(C(=O)Cc1c(C(=O)O)[nH]c2ccccc12)c1ccc(OC)cc1`, 65% (inactive).
Regarding `Cc1ccccc1-c1noc(-c2cccnc2NCc2ccco2)n1`, the survival was 52% (inactive).
Take `Cc1ccc(CNC(=O)CCS(=O)(=O)c2cc3c4c(c2)CCN4C(=O)CC3)cc1`: the survival was 67% (inactive).
For `CCCSc1nnc2c(n1)OC(c1sccc1C)Nc1ccccc1-2` (stereo not given) the value was 79% (inactive); for `CCC(C)NC(=O)C1CCN(S(=O)(=O)c2ccc3c(ccn3CC)c2)CC1` (stereo not given), 8% (active).
In the case of `COc1ccc(OC)c(NC(=O)Cn2c(=O)c3cccn3c3ccccc32)c1`, the survival is 41% (active).
Take `CC(=O)Nc1ccc(NS(=O)(=O)c2c(C(=O)N3CCC(C)CC3)c(C)n(C)c2C)cc1`: the survival is 20% (active).

(Values after PubChem BioAssay AID463173 (ICCB-Longwood Screening Facility, Harvard Medical School, 2010).)
